Reference: PubChem BioAssay AID1159580 (chemical genetic matrix, 2015)
Where “and” joins values, the source holds several entries; their conditions need not be identical. Equal entries are not always repeated. The whole screen tested about 5,500 compounds, of which about 2,000 (36%) were called active. Inconclusive results (about 18%) are left out. Rule as the data show it: active = normalized growth mostly below about 0.91 (no sharp cut-off); inconclusive = no clear call, values can overlap the other calls; inactive = mostly above about 0.92. Some of the results follow.

Test: chemical genetic growth profiling, strain panel (AID 1159580);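 also: tested at 20 µM; growth read once vehicle control cultures reached saturation at 30 °C; 1 = growth at the plate median or of vehicle wells; lower values mean less growth of the strain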
Details: S. cerevisiae deletion strains, growth OD
[1] = locus YDR150W, strain NUM1, stronger effect = lower value
[2] = locus YJR075W, strain HOC1, stronger effect = lower value
[3] = locus YMR307W, strain GAS1, stronger effect = lower value
[4] = locus YNL322C, strain KRE1, stronger effect = lower value
[5] = locus YPL055C, strain LGE1, stronger effect = lower value
[6] = locus YPL241C, strain CIN2, stronger effect = lower value

Measured: normalized growth

C[C@]12Cc3cn4c(nc3C=C1CCC1C2CC[C@@]2(C)[C@H]1CC[C@@]2(O)C#N)nc1ccccc14 (stereo partly specified)
active: locus YAL040C, strain CLN3, stronger effect = lower value 0.88 | locus YER002W, strain NOP16, stronger effect = lower value 0.264 | locus YNL153C, strain GIM3, stronger effect = lower value 0.63 | locus YNL175C, strain NOP13, stronger effect = lower value 0.229 | locus YNL224C, strain SQS1, stronger effect = lower value 0.799 | locus YOR083W, strain WHI5 (second series), stronger effect = lower value 0.852
inactive: locus YCL061C, strain MRC1 (second series), stronger effect = lower value 0.99 | [1] 1 | locus YDR363W, strain ESC2, stronger effect = lower value 0.975 | locus YGR229C, strain SMI1, stronger effect = lower value 0.937 | [2] 0.963 | [3] 0.936 | locus YNL197C, strain WHI3, stronger effect = lower value 0.911 | [4] 0.938 | [5] 0.966 | [6] 0.996

C[C@]12CCC(=O)C=C1CCC1C2[C@@H](O)C[C@@]2(C)C1CC[C@]2(O)C(=O)COC(=O)CCC(=O)O (stereo partly specified)
inactive: locus YAL021C, strain ccr4, stronger effect = lower value 1.02 | locus YAL026C, strain drs2, stronger effect = lower value 1.01 | locus YAL030W, strain snc1, stronger effect = lower value 1.01 | locus YBL061C, strain skt5, stronger effect = lower value 1.02 | locus YBR009C, strain hhf1, stronger effect = lower value 1 | locus YBR021W, strain FUR4, stronger effect = lower value 1.01 | locus YBR023C, strain chs3, stronger effect = lower value 1.02 | locus YBR171W, strain sec66, stronger effect = lower value 1.02 | locus YBR229C, strain ROT2, stronger effect = lower value 1.01 | locus YBR231C, strain swc5, stronger effect = lower value 1.02 | locus YBR279W, strain paf1, stronger effect = lower value 1 | locus YCL011C, strain gbp2, stronger effect = lower value 1.01 | locus YCL016C, strain dcc1, stronger effect = lower value 0.993 | locus YCL029C, strain bik1, stronger effect = lower value 0.999 | locus YCL061C, strain MRC1, stronger effect = lower value 1.02 | locus YCL069W, strain vba3, stronger effect = lower value 1.01 | locus YCR088W, strain abp1, stronger effect = lower value 1.01 | locus YDL005C, strain med2, stronger effect = lower value 1.02 | locus YDL035C, strain GPR1, stronger effect = lower value 1.01 | locus YDL040C, strain nat1, stronger effect = lower value 1.01 | locus YDL074C, strain BRE1, stronger effect = lower value 1.01 | locus YDL101C, strain DUN1, stronger effect = lower value 1 | locus YDL185W, strain tfp1, stronger effect = lower value 1 | locus YDL192W, strain arf1, stronger effect = lower value 1.01 | locus YDR001C, strain nth1, stronger effect = lower value 1.02 | locus YDR069C, strain doa4, stronger effect = lower value 1.02 | locus YDR101C, strain arx1, stronger effect = lower value 1.01 | locus YDR137W, strain rgp1, stronger effect = lower value 1.02 | [1] 1.01 | locus YDR159W, strain sac3, stronger effect = lower value 1.03 | locus YDR162C, strain NBP2, stronger effect = lower value 1.01 | locus YDR195W, strain ref2 0.997 | locus YDR297W, strain sur2, stronger effect = lower value 1.02 | locus YDR318W, strain mcm21, stronger effect = lower value 0.995 | locus YDR334W, strain swr1, stronger effect = lower value 1.01 | locus YDR335W, strain msn5, stronger effect = lower value 1.01 | locus YDR388W, stronger effect = lower value 1 | locus YDR392W, strain spt3, stronger effect = lower value 0.969 | locus YDR502C, strain sam2, stronger effect = lower value 0.999 | locus YEL003W, strain gim4, stronger effect = lower value 1.03 | locus YEL037C, strain rad23, stronger effect = lower value 1.01 | locus YEL061C, strain CIN8 (second series), stronger effect = lower value 1.03 | locus YEL061C, strain CIN8, stronger effect = lower value 1.01 | locus YER015W, strain faa2, stronger effect = lower value 0.998 | locus YER016W, strain bim1, stronger effect = lower value 1.01 | locus YER110C, stronger effect = lower value 1.01 | locus YER111C, strain swi4, stronger effect = lower value 1.02 | locus YER155C, strain BEM2 (second series), stronger effect = lower value 1.03 | locus YER155C, strain BEM2, stronger effect = lower value 0.997 | locus YER167W, strain BCK2, stronger effect = lower value 1.01 | locus YFR010W, strain ubp6, stronger effect = lower value 1.02 | locus YGL078C, strain dbp3, stronger effect = lower value 0.996 | locus YGL086W, strain mad1, stronger effect = lower value 0.999 | locus YGL167C, strain pmr1, stronger effect = lower value 1.03 | locus YGL173C, strain kem1, stronger effect = lower value 1.02 | locus YGL227W, strain vid30, stronger effect = lower value 1.01 | locus YGL240W, strain doc1, stronger effect = lower value 1.02 | locus YGL248W, strain PDE1, stronger effect = lower value 1 | locus YGL253W, strain hxk2, stronger effect = lower value 0.99 | locus YGR078C, strain PAC10, stronger effect = lower value 1.01 | locus YGR135W, strain pre9, stronger effect = lower value 0.989 | locus YGR252W, strain gcn5, stronger effect = lower value 0.943 | locus YHR013C, strain ard1, stronger effect = lower value 1.02 | locus YHR027C, strain rpn1, stronger effect = lower value 1.02 | locus YHR030C, strain SLT2, stronger effect = lower value 1.01 and 0.974 | locus YHR079C, strain IRE1 (second series), stronger effect = lower value 1 | locus YHR079C, strain IRE1, stronger effect = lower value 0.976 | locus YHR094C, strain hxt1, stronger effect = lower value 0.993 | locus YHR129C, strain ARP1, stronger effect = lower value 1 | locus YHR142W, strain chs7, stronger effect = lower value 1.01 | locus YHR200W, strain rpn10, stronger effect = lower value 1.01 | locus YIL066C, strain RNR3, stronger effect = lower value 1.01 | locus YIL073C, strain SPO22, stronger effect = lower value 1.02 | locus YIL125W, strain kgd1, stronger effect = lower value 1 | locus YIR030C, strain dcg1, stronger effect = lower value 1 | locus YJL092W, strain hpr5, stronger effect = lower value 1.02 | locus YJL095W, strain BCK1 (second series), stronger effect = lower value 1.02 | locus YJL095W, strain BCK1, stronger effect = lower value 1.01 and 0.976 | locus YJL115W, strain asf1, stronger effect = lower value 1.02 | locus YJL129C, strain trk1, stronger effect = lower value 1.03 | locus YJL134W, strain LCB3, stronger effect = lower value 1.01 | locus YJL154C, strain vps35, stronger effect = lower value 1.02 | locus YJL164C, strain tpk1, stronger effect = lower value 1.02 | locus YJL166W, strain qcr8, stronger effect = lower value 1 | locus YJL168C, strain set2, stronger effect = lower value 0.996 | locus YJL187C, strain SWE1 (second series), stronger effect = lower value 1.01 | locus YJR043C, strain POL32, stronger effect = lower value 1.02 | locus YJR066W, strain TOR1, stronger effect = lower value 0.931 | [2] 1.02 | locus YKL009W, strain mrt4, stronger effect = lower value 1.02 | locus YKL068W, stronger effect = lower value 0.998 | locus YKL085W, strain MDH1 (second series), stronger effect = lower value 0.999 | locus YKL085W, strain MDH1, stronger effect = lower value 0.999 | locus YKL160W, strain elf1, stronger effect = lower value 1.01 | locus YKR001C, strain vps1, stronger effect = lower value 1.01 | locus YKR026C, strain gcn3, stronger effect = lower value 1.02 | locus YKR091W, strain srl3, stronger effect = lower value 1 | locus YLL001W, strain dnm1, stronger effect = lower value 1.01 | locus YLL026W, stronger effect = lower value 1.01 | locus YLL041C, strain sdh2, stronger effect = lower value 1.03 | locus YLR027C, strain aat2, stronger effect = lower value 1.01 | locus YLR039C, strain RIC1, stronger effect = lower value 1.02 | locus YLR058C, strain SHM2, stronger effect = lower value 0.989 | locus YLR102C, strain apc9, stronger effect = lower value 1 | locus YLR113W, strain HOG1, stronger effect = lower value 0.977 | locus YLR221C, strain rsa3, stronger effect = lower value 1.02 | locus YLR258W, strain gsy2, stronger effect = lower value 1.01 | locus YLR262C, strain YPT6 (second series), stronger effect = lower value 1.02 | locus YLR262C, strain YPT6, stronger effect = lower value 1.06 | locus YLR268W, strain sec22, stronger effect = lower value 0.992 | locus YLR320W, strain mms22, stronger effect = lower value 0.979 | locus YLR330W, strain CHS5, stronger effect = lower value 1.01 | locus YLR342W, strain FKS1 (second series), stronger effect = lower value 0.998 | locus YLR342W, strain FKS1, stronger effect = lower value 1.01 | locus YLR357W, strain rsc2, stronger effect = lower value 0.995 | locus YLR370C, strain arc18, stronger effect = lower value 1.01 | locus YLR371W, strain rom2, stronger effect = lower value 0.996 | locus YLR384C, strain iki3, stronger effect = lower value 1.02 | locus YLR418C, strain cdc73, stronger effect = lower value 0.988 | locus YML016C, strain PPZ1, stronger effect = lower value 1 | locus YML032C, strain rad52, stronger effect = lower value 0.994 | locus YML120C, strain ndi1, stronger effect = lower value 1.02 | locus YML124C, strain tub3, stronger effect = lower value 0.994 | locus YMR058W, strain fet3, stronger effect = lower value 1.02 | locus YMR078C, strain ctf18, stronger effect = lower value 1 | locus YMR125W, strain sto1, stronger effect = lower value 1.01 | locus YMR129W, stronger effect = lower value 1.02 | locus YMR205C, strain PFK2, stronger effect = lower value 1.03 | locus YMR223W, strain ubp8, stronger effect = lower value 0.992 | locus YMR231W, strain pep5, stronger effect = lower value 1.01 | [3] 1.04 | locus YNL067W, strain RPL9B, stronger effect = lower value 1.01 | locus YNL071W, strain lat1, stronger effect = lower value 1.01 | locus YNL183C, strain NPR1, stronger effect = lower value 0.951 | locus YNL209W, strain ssb2, stronger effect = lower value 1.01 | locus YNL233W, strain BNI4, stronger effect = lower value 1 | locus YNL248C, strain rpa49, stronger effect = lower value 1.04 | locus YNL250W, strain rad50, stronger effect = lower value 1 | locus YNL271C, strain bni1, stronger effect = lower value 1.01 | locus YNL298W, strain CLA4, stronger effect = lower value 1.01 | locus YNL307C, strain MCK1, stronger effect = lower value 1.01 | locus YNL322C, strain KRE1 (second series), stronger effect = lower value 1.02 | [4] 1.01 | locus YNR049C, strain mso1, stronger effect = lower value 1.02 | locus YNR052C, strain pop2, stronger effect = lower value 1 | locus YOL006C, strain TOP1, stronger effect = lower value 1.01 | locus YOL012C, strain htz1 0.91 | locus YOL147C, strain pex11, stronger effect = lower value 1 | locus YOR001W, strain rrp6, stronger effect = lower value 1.02 | locus YOR061W, strain CKA2, stronger effect = lower value 1.01 | locus YOR069W, strain VPS5, stronger effect = lower value 1.01 | locus YOR070C, strain gyp1, stronger effect = lower value 1 | locus YOR080W, strain dia2, stronger effect = lower value 1.01 | locus YOR083W, strain WHI5, stronger effect = lower value 0.983 | locus YOR106W, strain vam3, stronger effect = lower value 1.04 | locus YOR136W, strain idh2, stronger effect = lower value 1.01 | locus YOR144C, strain elg1, stronger effect = lower value 1 | locus YOR184W, strain ser1, stronger effect = lower value 1.01 | locus YOR231W, strain MKK1, stronger effect = lower value 0.997 | locus YOR265W, strain rbl2, stronger effect = lower value 1.01 | locus YOR270C, strain vph1, stronger effect = lower value 0.99 | locus YOR290C, strain snf2, stronger effect = lower value 0.988 | locus YOR316C, strain cot1, stronger effect = lower value 1.01 | locus YPL051W, strain arl3, stronger effect = lower value 1 | [5] 1.01 | locus YPL078C, strain atp4, stronger effect = lower value 1 | locus YPL106C, strain sse1, stronger effect = lower value 1 | locus YPL240C, strain hsp82, stronger effect = lower value 1 | [6] 1.01 | locus YPL256C, strain CLN2, stronger effect = lower value 0.98 | locus YPR119W, strain clb2, stronger effect = lower value 1.01 | locus YPR141C, strain kar3, stronger effect = lower value 1.01 | locus YPR163C, strain tif3, stronger effect = lower value 1.01 | locus YPR167C, strain met16, stronger effect = lower value 1.01 | strain wtn01, stronger effect = lower value 0.996
